# Test results published in paper PMC7862700, “An all-to-all approach to the identification of sequence-specific readers for epigenetic DNA modifications on cytosine”.
# Experiments:
# Experiment in all cases: DAPPL (digital affinity profiling via proximity ligation, sequencing); 10 mM Tris-HCl pH 7.5, 50 mM NaCl, 1 mM DTT, 4% glycerol, room temperature, 30 min; GST-TFs on glutathione beads, 16-mer random dsDNA library, 0.1% formaldehyde crosslink after washing; high values mean tight binding
# FLI1 = target: T1, FLI1 (Homo sapiens, UniProt Q01543 1-452); conditions: protein: recombinant; tags: N-terminal GST; dsDNA, one strand shown
# T1 sequence: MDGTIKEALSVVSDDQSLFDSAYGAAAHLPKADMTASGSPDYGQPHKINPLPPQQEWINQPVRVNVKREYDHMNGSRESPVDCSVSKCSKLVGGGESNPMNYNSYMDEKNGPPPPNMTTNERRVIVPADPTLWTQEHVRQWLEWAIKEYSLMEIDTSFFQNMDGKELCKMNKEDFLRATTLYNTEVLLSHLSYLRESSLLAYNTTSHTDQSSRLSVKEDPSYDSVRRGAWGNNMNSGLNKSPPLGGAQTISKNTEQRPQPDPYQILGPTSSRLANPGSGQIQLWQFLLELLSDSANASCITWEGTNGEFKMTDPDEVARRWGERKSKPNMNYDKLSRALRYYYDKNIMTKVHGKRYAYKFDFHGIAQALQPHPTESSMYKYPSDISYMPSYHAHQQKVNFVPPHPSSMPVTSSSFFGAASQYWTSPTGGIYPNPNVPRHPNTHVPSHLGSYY
# Outline: (§1)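 Binding signal is each hexamer's read frequency for a factor divided by its frequency in the tag-only sample. The factors were GST-fused human transcription factors from yeast, captured on glutathione beads, DNA-barcoded and pooled with that sample. Pools were incubated with 200 nmole of a random double-stranded 16-mer DNA library in Tris/NaCl/DTT/glycerol buffer at room temperature for 30 min, then washed, crosslinked with 0.1% formaldehyde, proximity-ligated with BsaI/T4 ligase (1 h, 37 °C), PCR-amplified and sequenced on an Illumina NextSeq500.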
# ELK1 = target: T2, ELK1 (Homo sapiens, UniProt P19419 1-428); conditions: protein: recombinant; tags: N-terminal GST; dsDNA, one strand shown
# T2 sequence: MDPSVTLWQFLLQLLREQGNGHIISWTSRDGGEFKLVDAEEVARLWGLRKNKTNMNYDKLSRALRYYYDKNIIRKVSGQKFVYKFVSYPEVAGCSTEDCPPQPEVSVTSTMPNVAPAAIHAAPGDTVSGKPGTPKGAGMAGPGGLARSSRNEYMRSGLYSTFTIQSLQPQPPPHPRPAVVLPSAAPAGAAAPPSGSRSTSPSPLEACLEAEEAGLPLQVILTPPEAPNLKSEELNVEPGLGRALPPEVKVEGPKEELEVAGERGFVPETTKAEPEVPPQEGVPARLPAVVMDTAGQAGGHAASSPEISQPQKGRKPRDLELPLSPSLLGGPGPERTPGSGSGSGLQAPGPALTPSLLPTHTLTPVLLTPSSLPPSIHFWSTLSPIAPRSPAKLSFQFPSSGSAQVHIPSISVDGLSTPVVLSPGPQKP
# Outline: as §1
# GABPA = target: T3, GABPA (Homo sapiens, UniProt Q06546 1-454); conditions: protein: recombinant; tags: N-terminal GST; dsDNA, one strand shown
# T3 sequence: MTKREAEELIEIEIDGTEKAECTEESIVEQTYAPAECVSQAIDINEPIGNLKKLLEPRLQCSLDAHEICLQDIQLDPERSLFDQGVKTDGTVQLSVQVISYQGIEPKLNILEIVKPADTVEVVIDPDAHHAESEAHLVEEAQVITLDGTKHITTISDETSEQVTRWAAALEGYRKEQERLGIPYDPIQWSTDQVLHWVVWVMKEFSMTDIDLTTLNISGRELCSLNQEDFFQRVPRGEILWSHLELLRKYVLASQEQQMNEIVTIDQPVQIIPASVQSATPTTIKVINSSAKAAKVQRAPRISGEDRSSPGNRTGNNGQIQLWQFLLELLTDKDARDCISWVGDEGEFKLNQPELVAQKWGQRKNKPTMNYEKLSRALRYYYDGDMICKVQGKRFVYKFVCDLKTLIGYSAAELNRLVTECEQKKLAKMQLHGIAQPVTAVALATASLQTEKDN
# Outline: as §1
# ERG = target: T4, ERG (Homo sapiens, UniProt P11308 1-479); conditions: protein: recombinant; tags: N-terminal GST; dsDNA, one strand shown
# T4 sequence: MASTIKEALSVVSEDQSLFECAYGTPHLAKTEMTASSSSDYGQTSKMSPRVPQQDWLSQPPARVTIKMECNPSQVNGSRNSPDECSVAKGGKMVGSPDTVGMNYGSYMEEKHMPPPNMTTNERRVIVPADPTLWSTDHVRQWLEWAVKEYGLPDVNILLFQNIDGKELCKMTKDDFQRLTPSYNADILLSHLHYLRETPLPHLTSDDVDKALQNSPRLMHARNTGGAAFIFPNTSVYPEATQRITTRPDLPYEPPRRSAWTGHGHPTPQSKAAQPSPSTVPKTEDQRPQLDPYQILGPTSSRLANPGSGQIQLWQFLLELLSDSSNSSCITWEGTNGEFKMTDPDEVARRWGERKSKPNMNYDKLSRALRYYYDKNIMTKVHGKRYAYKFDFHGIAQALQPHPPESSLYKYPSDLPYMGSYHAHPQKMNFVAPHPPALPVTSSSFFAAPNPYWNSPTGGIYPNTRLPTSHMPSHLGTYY
# Outline: as §1
# ELF1 = ELF1 (Homo sapiens, UniProt P32519 1-619); conditions: protein: recombinant; tags: N-terminal GST; dsDNA, one strand shown
# ELF1, sequence (P32519 whole entry): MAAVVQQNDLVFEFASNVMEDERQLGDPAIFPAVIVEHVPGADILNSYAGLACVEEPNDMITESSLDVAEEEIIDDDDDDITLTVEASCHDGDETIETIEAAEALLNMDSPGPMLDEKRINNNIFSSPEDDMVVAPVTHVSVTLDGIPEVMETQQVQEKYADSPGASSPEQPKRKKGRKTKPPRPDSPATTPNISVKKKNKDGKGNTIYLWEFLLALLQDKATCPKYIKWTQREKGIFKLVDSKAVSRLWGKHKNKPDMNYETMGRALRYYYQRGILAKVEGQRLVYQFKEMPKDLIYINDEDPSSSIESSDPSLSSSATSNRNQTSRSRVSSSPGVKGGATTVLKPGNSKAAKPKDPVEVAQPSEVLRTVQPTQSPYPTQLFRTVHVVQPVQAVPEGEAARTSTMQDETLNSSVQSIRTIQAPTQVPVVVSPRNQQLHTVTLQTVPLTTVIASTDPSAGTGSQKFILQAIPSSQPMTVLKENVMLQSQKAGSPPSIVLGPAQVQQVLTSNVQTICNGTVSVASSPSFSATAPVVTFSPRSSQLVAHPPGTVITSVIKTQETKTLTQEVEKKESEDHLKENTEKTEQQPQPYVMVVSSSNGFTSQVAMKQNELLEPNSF
# Outline: as §1
# EHF = target: T5, EHF (Homo sapiens, UniProt Q9NZC4 1-300); conditions: protein: recombinant; tags: N-terminal GST; dsDNA, one strand shown
# T5 sequence: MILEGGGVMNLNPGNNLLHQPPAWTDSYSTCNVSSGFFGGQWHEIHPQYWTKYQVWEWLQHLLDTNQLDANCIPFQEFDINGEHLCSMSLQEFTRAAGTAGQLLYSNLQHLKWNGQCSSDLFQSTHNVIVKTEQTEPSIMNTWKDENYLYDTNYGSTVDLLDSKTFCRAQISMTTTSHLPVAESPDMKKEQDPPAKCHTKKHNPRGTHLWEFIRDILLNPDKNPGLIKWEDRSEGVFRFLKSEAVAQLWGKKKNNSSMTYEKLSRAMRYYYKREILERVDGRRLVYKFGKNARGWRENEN
# Outline: as §1
# SPI1 = SPI1 (Homo sapiens, UniProt P17947 1-270); conditions: protein: recombinant; tags: N-terminal GST; dsDNA, one strand shown
# Outline: as §1
# SPIB = SPIB (Homo sapiens, UniProt Q01892 1-262); conditions: protein: recombinant; tags: N-terminal GST; dsDNA, one strand shown
# SPIB, sequence (Q01892 whole entry): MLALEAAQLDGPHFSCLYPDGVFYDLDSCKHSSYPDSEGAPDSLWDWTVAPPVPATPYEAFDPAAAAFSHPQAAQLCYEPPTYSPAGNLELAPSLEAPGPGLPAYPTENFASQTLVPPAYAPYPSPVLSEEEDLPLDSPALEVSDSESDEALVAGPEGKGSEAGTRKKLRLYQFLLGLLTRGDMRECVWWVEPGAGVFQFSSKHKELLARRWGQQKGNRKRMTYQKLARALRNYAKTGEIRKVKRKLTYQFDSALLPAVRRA
# Outline: as §1
# ELK3 = target: T6, ELK3 (Homo sapiens, UniProt P41970 1-407); conditions: protein: recombinant; tags: N-terminal GST; dsDNA, one strand shown
# T6 sequence: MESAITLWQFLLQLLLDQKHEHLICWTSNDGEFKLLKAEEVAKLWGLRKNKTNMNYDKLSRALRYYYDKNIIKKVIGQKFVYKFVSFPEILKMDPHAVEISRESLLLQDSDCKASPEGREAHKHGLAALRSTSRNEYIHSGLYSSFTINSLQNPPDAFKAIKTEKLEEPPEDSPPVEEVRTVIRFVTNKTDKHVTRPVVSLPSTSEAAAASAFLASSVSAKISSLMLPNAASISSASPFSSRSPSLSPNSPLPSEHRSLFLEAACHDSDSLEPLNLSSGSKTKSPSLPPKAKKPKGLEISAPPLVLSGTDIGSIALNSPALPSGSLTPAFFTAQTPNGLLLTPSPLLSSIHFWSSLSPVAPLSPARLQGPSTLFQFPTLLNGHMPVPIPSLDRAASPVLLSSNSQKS
# Outline: as §1
# FEV = target: T7, FEV (Homo sapiens, UniProt Q99581 1-238); conditions: protein: recombinant; tags: N-terminal GST; dsDNA, one strand shown
# T7 sequence: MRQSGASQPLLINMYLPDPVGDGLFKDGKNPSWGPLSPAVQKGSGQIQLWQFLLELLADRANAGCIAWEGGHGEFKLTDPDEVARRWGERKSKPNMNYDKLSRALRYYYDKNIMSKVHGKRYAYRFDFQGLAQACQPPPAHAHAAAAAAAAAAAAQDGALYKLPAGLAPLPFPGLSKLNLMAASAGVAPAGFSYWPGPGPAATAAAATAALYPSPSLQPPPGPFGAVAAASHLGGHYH
# Outline: as §1
# ETV5 = ETV5 (Homo sapiens, UniProt P41161 1-510); conditions: protein: recombinant; tags: N-terminal GST; dsDNA, one strand shown
# ETV5, sequence (P41161 whole entry): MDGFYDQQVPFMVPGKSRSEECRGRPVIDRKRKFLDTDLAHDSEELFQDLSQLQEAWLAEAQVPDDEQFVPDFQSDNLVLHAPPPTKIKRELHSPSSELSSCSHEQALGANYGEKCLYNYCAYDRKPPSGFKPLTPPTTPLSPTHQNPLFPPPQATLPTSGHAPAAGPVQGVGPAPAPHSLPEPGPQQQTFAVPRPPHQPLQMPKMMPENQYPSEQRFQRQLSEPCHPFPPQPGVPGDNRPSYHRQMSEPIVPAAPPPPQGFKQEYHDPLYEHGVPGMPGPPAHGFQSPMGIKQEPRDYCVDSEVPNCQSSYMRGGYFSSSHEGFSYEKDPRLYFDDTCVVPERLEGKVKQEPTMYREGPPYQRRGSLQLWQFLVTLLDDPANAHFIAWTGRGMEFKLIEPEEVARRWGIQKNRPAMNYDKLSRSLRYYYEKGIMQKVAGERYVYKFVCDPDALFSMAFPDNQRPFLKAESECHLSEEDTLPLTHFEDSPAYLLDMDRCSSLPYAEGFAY
# Outline: as §1
# HSF1 = HSF1 (Homo sapiens, UniProt Q00613 1-529); conditions: protein: recombinant; tags: N-terminal GST; chain copies: 3; dsDNA, one strand shown
# HSF1, sequence (Q00613 whole entry): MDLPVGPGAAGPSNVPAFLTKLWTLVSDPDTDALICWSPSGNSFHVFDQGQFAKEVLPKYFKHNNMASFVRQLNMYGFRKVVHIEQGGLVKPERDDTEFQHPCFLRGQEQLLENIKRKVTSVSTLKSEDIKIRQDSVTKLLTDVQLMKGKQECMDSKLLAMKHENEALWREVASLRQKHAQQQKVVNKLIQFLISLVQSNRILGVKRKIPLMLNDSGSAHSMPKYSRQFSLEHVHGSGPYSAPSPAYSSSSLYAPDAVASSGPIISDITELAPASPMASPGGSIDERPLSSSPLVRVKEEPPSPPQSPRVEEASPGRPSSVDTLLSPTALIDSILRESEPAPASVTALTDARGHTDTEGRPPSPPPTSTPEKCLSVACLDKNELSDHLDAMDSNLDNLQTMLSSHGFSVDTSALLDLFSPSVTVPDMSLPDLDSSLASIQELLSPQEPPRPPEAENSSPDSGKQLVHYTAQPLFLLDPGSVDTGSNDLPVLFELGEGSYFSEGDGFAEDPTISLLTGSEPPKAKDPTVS
# Outline: as §1
# SPIC = target: T8, SPIC (Homo sapiens, UniProt Q8N5J4 1-248); conditions: protein: recombinant; tags: N-terminal GST; dsDNA, one strand shown
# T8 sequence: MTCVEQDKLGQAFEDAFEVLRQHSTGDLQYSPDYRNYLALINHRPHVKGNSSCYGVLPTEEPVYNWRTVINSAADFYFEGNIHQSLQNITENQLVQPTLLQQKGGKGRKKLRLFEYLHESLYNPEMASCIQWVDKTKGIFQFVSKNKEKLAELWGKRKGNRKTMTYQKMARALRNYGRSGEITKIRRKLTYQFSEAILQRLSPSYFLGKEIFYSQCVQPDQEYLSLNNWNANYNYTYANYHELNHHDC
# Outline: as §1
# ELF4 = ELF4 (Homo sapiens, UniProt Q99607 1-663); conditions: protein: recombinant; tags: N-terminal GST; dsDNA, one strand shown
# ELF4, sequence (Q99607 whole entry): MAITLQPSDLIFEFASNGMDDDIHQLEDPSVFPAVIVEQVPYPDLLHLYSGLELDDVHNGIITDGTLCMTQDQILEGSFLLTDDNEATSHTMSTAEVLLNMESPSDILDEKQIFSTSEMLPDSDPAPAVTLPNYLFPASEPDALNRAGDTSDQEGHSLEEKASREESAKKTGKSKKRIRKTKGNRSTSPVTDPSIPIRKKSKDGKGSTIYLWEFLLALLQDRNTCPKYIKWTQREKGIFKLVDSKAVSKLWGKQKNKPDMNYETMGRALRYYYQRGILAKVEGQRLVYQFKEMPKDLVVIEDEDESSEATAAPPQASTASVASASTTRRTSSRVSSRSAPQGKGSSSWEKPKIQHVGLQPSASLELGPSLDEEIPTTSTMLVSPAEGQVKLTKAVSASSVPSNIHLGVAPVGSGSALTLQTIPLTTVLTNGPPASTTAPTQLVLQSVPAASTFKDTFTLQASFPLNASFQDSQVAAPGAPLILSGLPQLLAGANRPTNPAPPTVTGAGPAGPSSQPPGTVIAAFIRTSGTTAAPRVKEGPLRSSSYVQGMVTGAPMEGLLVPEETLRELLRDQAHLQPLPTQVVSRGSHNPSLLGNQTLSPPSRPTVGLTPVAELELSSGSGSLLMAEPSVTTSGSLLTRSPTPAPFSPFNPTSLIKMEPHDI
# Outline: as §1
# ELK4 = target: T9, ELK4 (Homo sapiens, UniProt P28324-2 1-405); conditions: protein: recombinant; tags: N-terminal GST; dsDNA, one strand shown
# T9 sequence: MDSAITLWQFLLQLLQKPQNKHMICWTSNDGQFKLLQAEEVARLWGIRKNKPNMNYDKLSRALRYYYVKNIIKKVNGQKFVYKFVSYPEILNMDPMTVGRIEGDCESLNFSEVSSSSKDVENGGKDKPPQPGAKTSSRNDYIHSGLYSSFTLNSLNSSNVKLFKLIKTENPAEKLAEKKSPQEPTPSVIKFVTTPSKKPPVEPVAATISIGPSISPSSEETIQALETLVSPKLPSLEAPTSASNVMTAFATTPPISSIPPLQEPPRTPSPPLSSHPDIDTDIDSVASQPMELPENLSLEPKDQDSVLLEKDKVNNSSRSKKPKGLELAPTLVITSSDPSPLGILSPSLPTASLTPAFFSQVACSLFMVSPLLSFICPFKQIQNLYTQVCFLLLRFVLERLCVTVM
# Outline: as §1
# ETV2 = target: T10, ETV2 (Homo sapiens, UniProt O00321 1-342); conditions: protein: recombinant; tags: N-terminal GST; dsDNA, one strand shown
# T10 sequence: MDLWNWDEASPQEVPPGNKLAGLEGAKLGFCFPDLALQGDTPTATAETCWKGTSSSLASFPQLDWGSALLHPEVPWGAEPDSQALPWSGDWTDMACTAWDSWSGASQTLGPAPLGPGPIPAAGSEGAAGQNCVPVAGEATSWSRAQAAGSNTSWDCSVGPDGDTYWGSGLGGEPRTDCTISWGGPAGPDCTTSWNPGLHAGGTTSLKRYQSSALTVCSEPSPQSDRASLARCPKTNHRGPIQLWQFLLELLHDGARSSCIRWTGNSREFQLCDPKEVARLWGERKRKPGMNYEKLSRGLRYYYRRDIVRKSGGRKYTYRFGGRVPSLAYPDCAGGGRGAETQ
# Outline: as §1
# ELF3 = target: T11, ELF3 (Homo sapiens, UniProt P78545 1-371); conditions: protein: recombinant; tags: N-terminal GST; dsDNA, one strand shown
# T11 sequence: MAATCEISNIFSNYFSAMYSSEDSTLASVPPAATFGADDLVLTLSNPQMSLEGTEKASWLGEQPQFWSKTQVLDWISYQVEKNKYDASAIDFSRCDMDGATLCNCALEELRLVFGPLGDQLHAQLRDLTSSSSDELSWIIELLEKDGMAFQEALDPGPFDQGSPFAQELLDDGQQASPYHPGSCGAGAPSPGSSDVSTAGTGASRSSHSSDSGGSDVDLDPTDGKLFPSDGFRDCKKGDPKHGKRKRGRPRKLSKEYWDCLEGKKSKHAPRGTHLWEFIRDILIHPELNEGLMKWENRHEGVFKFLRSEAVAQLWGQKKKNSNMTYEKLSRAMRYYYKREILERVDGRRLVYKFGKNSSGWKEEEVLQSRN
# Outline: as §1
# CRX = CRX (Homo sapiens, UniProt O43186 1-299); conditions: protein: recombinant; tags: N-terminal GST; dsDNA, one strand shown
# CRX, sequence (O43186 whole entry): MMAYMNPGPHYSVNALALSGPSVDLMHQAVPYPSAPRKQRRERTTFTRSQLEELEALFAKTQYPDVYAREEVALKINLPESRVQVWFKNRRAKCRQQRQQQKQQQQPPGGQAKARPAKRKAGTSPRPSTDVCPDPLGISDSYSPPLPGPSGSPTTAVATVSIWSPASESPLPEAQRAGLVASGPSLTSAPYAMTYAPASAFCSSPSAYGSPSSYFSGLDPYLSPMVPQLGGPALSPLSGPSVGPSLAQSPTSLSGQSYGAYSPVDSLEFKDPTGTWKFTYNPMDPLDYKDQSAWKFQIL
# Outline: as §1
# ETV1 = ETV1 (Homo sapiens, UniProt P50549 1-477); conditions: protein: recombinant; tags: N-terminal GST; dsDNA, one strand shown
# ETV1, sequence (P50549 whole entry): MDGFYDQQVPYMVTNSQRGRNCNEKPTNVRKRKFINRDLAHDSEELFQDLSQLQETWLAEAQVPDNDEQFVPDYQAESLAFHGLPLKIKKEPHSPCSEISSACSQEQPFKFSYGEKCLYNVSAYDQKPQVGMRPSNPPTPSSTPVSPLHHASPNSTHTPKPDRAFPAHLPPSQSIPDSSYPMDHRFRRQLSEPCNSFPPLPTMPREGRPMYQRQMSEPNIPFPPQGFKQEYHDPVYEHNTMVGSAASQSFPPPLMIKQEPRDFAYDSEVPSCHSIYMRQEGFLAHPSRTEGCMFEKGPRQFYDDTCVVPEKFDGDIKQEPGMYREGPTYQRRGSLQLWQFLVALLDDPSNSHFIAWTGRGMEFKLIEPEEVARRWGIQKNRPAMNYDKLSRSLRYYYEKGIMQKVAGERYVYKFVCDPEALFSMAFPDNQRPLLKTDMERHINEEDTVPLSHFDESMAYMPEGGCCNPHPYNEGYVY
# Outline: as §1
sequence,measurement,setting,value
CCATTA,binding signal,FLI1,"1.08 fold enrichment (6-mer frequency, TF over GST control)"
same,binding signal,ELK1,"1.05 fold enrichment (6-mer frequency, TF over GST control)"
same,binding signal,GABPA,"1.11 fold enrichment (6-mer frequency, TF over GST control)"
same,binding signal,ERG,"1.1 fold enrichment (6-mer frequency, TF over GST control)"
same,binding signal,ELF1,"1.14 fold enrichment (6-mer frequency, TF over GST control)"
same,binding signal,EHF,"1.06 fold enrichment (6-mer frequency, TF over GST control)"
same,binding signal,SPI1,"1.17 fold enrichment (6-mer frequency, TF over GST control)"
same,binding signal,SPIB,"1.23 fold enrichment (6-mer frequency, TF over GST control)"
same,binding signal,ELK3,"1.09 fold enrichment (6-mer frequency, TF over GST control)"
same,binding signal,FEV,"1.07 fold enrichment (6-mer frequency, TF over GST control)"
same,binding signal,ETV5,"1.06 fold enrichment (6-mer frequency, TF over GST control)"
same,binding signal,HSF1,"1.11 fold enrichment (6-mer frequency, TF over GST control)"
same,binding signal,SPIC,"1.16 fold enrichment (6-mer frequency, TF over GST control)"
same,binding signal,ELF4,"1.12 fold enrichment (6-mer frequency, TF over GST control)"
same,binding signal,ELK4,"1.24 fold enrichment (6-mer frequency, TF over GST control)"
same,binding signal,ETV2,"1.15 fold enrichment (6-mer frequency, TF over GST control)"
same,binding signal,ELF3,"1.21 fold enrichment (6-mer frequency, TF over GST control)"
same,binding signal,CRX,"1.32 fold enrichment (6-mer frequency, TF over GST control)"
same,binding signal,ETV1,"1.16 fold enrichment (6-mer frequency, TF over GST control)"
